Data published in PubChem BioAssay (Tox21).
Results filed as inconclusive are left out. Unmarked numbers belong to inactive results. Active and inactive are the calls of the source. The call rests on the fitted dose curve; in most records, active means well fitted cell-killing curve with a large enough effect in the repeat runs; inconclusive means weak or mixed curves, or effect the other way; inactive means flat fitted curve, though single readings scatter.

Assay: cAMP Responsive Elements (CRE) small molecule antagonists, cell-based qHTS assay: qHTS cell viability counter screen (AID 2060913); further: nearly all actives have a fitted effect of over 40% in size
Details: CRE-bla HEK293T viability, CellTiter-Glo luminescence, 5 h; series mostly up to 92.4 µM; viability change, negative = cytotoxic: at the top concentration
Summary of the method: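 Cytotoxicity counter screen multiplexed with the CRE-bla antagonist read: HEK293T cells in DMEM with dialyzed FBS and 25 mM HEPES were treated 3 hrs under 0.25 uM final NKH477, then viability measured by CellTiter-Glo luminescence.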
On the % scale 0 is the no-effect control and ±100 the full control effect; potency means the concentration at half of the fitted maximal effect.

| SMILES | viability change, negative = cytotoxic | Potency |
| --- | --- | --- |
| CN(C)CCc1c[nH]c2ccc(C[C@H]3COC(=O)N3)cc12 | 6.06% [at 42.5 µM] | – |
| O[C@@H](c1cc(C(F)(F)F)nc2c(C(F)(F)F)cccc12)[C@H]1CCCCN1 | -17.7% [at 42.5 µM] | – |
| Cc1onc(-c2c(Cl)cccc2Cl)c1C(=O)Cl | -0.779% [at 42.5 µM] | – |
| CC(C)N=C(N)/N=C(\N)Nc1ccc(Cl)cc1 | -0.0655% [at 42.5 µM] | – |
| Cc1nccn1CC1CCc2c(c3ccccc3n2C)C1=O (stereo not drawn) | -1.2% [at 42.5 µM] | – |
| CCN(CC)C(=O)N(CC)CC | 0.0634% | – |
| Cc1ccc(C)c(N)c1 | 0.0398% | – |
| O=C(O)c1cccc(C(=O)O)c1C(=O)O | -3.66% | – |
| O=C1C=CC(=O)N1c1ccc(Cc2ccc(N3C(=O)C=CC3=O)cc2)cc1 | – | 54.5 µM (active) |
| COc1ccc(COC=O)cc1 | 3.33% | – |
| CCNc1nc(N)nc(Cl)n1 | 2.21% | – |
| CCCCC(CC)CO (stereo not drawn) | – | inactive |
| O=CCCc1ccccc1 | 2.62% | – |
| CCC1COC(=O)O1 (stereo not drawn) | 4.9% | – |
| CCO[Si](CC)(OCC)OCC | 0.0341% | – |
| CCOCCOC(=O)/C=C/c1ccc(OC)cc1 | 3% [at 42.5 µM] | – |
| CCCCC(CC)COC(=O)CCCCC(=O)OCC(CC)CCCC (stereo not drawn) | – | inactive |
| CC(C)(C)CCCCCCOC(=O)c1ccccc1C(=O)OCCCCCCC(C)(C)C | 2.82% | – |
| Cc1ccc(S(=O)(=O)Oc2ccc(N=Nc3ccc(-c4ccc(N=Nc5c(O)ccc6cc(S(=O)(=O)O)cc(S(=O)(=O)O)c56)c(C)c4)cc3C)cc2)cc1 | – | inactive |
| Cc1ccc(C)c([N+](=O)[O-])c1 | 0.23% | – |
| CCOC(=O)CC(C)C | 3.74% | – |
| O=C(O)/C=C/c1ccc(Cn2ccnc2)cc1 | 4.2% [at 42.5 µM] | – |
| CCOC(=O)c1cnc2c(cnn2CC)c1NN=C(C)C | 3.24% [at 42.5 µM] | – |
